From the supplement of paper PMC10127200
Structures can show the parent of a compound that is named as a salt.

Key:
Assay in all cases: Euclidean distance of Cell Painting phenotypic profile (signed KS, 77 features) to DMSO centroid (dimensionless distance); 5 or 10 uM (library dependent); higher = stronger phenotypic change vs DMSO (phenoactivity)
Conditions in all cases: 48 h
786-O = test system: 786-O
Outline: (§1)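 Five cancer lines and a healthy fibroblast line received library compounds at 10 or 5 uM (library-dependent, 0.1% DMSO final) for 48 h. Stained cells were imaged confocally at 20X (9 fields/well). Harmony extracted 77 features, each scored as a signed Kolmogorov-Smirnov statistic against same-plate vehicle wells. Profiles were plate-position corrected, correlation-weighted and replicate-averaged at the top dose. Phenoactivity is the Euclidean distance from each profile to the median vehicle profile.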

A549 = test system: A549
Outline: as §1

DU145 = test system: DU145
Outline: as §1

FB = test system: FB
Outline: as §1

HEPG2 = test system: HEPG2
Outline: as §1

OVCAR4 = test system: OVCAR4
Outline: as §1

SMILES	Euclidean distance (786-O)	Euclidean distance (A549)	Euclidean distance (DU145)	Euclidean distance (FB)	Euclidean distance (HEPG2)	Euclidean distance (OVCAR4)
O=C(O)Cc1ccccc1Nc1c(Cl)cccc1Cl [Diclofenac Epolamine]	0.939	0.571	1.14	0.969	0.65	1.22
CC(C)c1c(C(=O)Nc2ccccc2)c(-c2ccccc2)c(-c2ccc(F)cc2)n1CC[C@@H](O)C[C@@H](O)CC(=O)O [Atorvastatin Calcium]	2.68	1.33	1.15	3.05	2.23	1.8
CC(C)NC[C@@H](O)COc1ccc(CC(N)=O)cc1 [(R)-(+)-Atenolol HCl]	0.631	0.523	0.486	0.716	0.626	0.511
COc1cc2nccc(Oc3ccc(NC(=O)Nc4cc(C)on4)c(Cl)c3)c2cc1OC [Tivozanib (AV-951)]	2.03	2.81	1.83	2.67	2.21	2.39
CC1(C)CCC(c2ccc(Cl)cc2)=C(CN2CCN(c3ccc(C(=O)NS(=O)(=O)c4ccc(N[C@H](CCN5CCOCC5)CSc5ccccc5)c(S(=O)(=O)C(F)(F)F)c4)cc3)CC2)C1 [ABT-263 (Navitoclax)]	1.75	2.22	1.24	1.16	1.25	0.98
O=C(O)CCCN1CCC(O[C@@H](c2ccc(Cl)cc2)c2ccccn2)CC1 [Bepotastine]	0.883	0.582	0.573	0.639	0.595	0.955
COc1cc2ncnc(Sc3nnc(C)s3)c2cc1OC	1.26	1.44	0.977	1.09	2.45	1.9
CC(=O)[C@@]1(O)CC[C@H]2[C@@H]3C[C@H](C)C4=CC(=O)C=C[C@]4(C)[C@@]3(F)[C@@H](O)C[C@@]21C [Fluorometholone]	0.819	2.59	1.54	1.73	1.04	1.8
CCCS(=O)(=O)Nc1ccc(F)c(C(=O)c2c[nH]c3ncc(Cl)cc23)c1F	0.904	1.4	0.951	1.12	2.17	0.992
COc1ccc2cc3[n+](cc2c1OC)CCc1cc2c(cc1-3)OCO2 [Berberine]	1.31	1.85	0.876	1.96	1.57	1.4
CCCCC(O)c1ccccc1 (centres undefined) [Fenipentol]	1.46	1.44	1.43	0.766	0.912	1.68
C[C@H]1COc2c(N3CCN(C)CC3)c(F)cc3c(=O)c(C(=O)O)cn1c23 [Levofloxacin]	1.07	1.12	0.658	0.922	0.532	1.03
CN1CC2c3ccccc3Oc3ccc(Cl)cc3C2C1 (centres undefined) [Asenapine]	1.1	0.811	0.805	1.19	1.03	0.94
O=[N+]([O-])c1cncn1CCN1CCOCC1 [Nimorazole]	0.827	0.551	1.21	0.76	1.18	0.937
Cc1cc(Nc2ncc(Cl)c(Nc3ccccc3S(=O)(=O)C(C)C)n2)c(OC(C)C)cc1C1CCNCC1 [Ceritinib (LDK378)]	6.15	4.94	7.35	6.34	4.96	5.69
C=C1/C(=C\C=C2/CCC[C@]3(C)[C@@H]([C@H](C)/C=C/[C@H](C)C(C)C)CC[C@@H]23)C[C@@H](O)C[C@@H]1O [Doxercalciferol]	2.73	1.49	6.05	1.9	2.03	1.73
COc1cc(OC)c2c(=O)[nH]c(-c3cc(C)c(OCCO)c(C)c3)nc2c1 [Apabetalone (RVX-208)]	1.25	0.468	1.25	0.996	0.48	0.642
c1cnc2cc3c(cc2n1)[C@@H]1CNC[C@H]3C1 [Varenicline Tartrate]	0.702	0.985	0.786	0.802	0.459	1.05
O=C(O[C@@H]1C[C@@H]2C[C@H]3C[C@H](C1)N2CC3=O)c1c[nH]c2ccccc12 [Dolasetron]	1.37	2.35	2.37	1.37	0.624	2.04
C[C@H]1[C@H](C)CC[C@]2(C(=O)O)CC[C@]3(C)C(=CC[C@@H]4[C@@]5(C)C[C@@H](O)[C@H](O)[C@@](C)(CO)[C@@H]5CC[C@]43C)[C@H]12 [Asiatic Acid]	0.996	0.839	1.11	1.04	1.24	0.885
O=C(Nc1nc(-c2cc(Cl)cs2)c(N2CCN(C3CCCCC3)CC2)s1)c1cnc(N2CCC(C(=O)O)CC2)c(Cl)c1 [Avatrombopag]	1.81	0.802	1.84	0.858	1.41	1.05
Cc1ccc(S(=O)(=O)/C=C/C#N)cc1	1.7	1.37	1.36	3.14	2.05	2.5
CN(C)CCOC(=O)C(c1ccccc1)C1(O)CCCC1 (centres undefined) [Cyclopentolate Hydrochloride]	1.16	0.28	0.841	1.15	0.601	1.57
CCOC(=O)C1=C(COCCN)NC(C)=C(C(=O)OC)C1c1ccccc1Cl (centres undefined) [Amlodipine Besylate]	1.08	0.672	0.871	1.18	1.64	1.07
C[C@@H]1C/C=C/C=C/C=C/C=C/[C@H](O[C@@H]2O[C@H](C)[C@@H](O)[C@H](N)[C@@H]2O)C[C@@H]2O[C@](O)(C[C@@H](O)C[C@H]3O[C@@H]3/C=C/C(=O)O1)C[C@H](O)[C@H]2C(=O)O [Natamycin]	1.51	0.972	1.07	1.11	1.14	1.02

SMILES	Euclidean distance (786-O)	Euclidean distance (A549)	Euclidean distance (DU145)	Euclidean distance (FB)	Euclidean distance (HEPG2)	Euclidean distance (OVCAR4)
COCCNCCc1cccc(Nc2ncc3c(n2)-c2ccccc2[C@H](c2ccccc2F)C3)c1 [Derazantinib(ARQ-087)]	6.37	4.25	5.6	3.69	4.56	4
Cc1ccc(C(=O)c2cc(O)c(O)c([N+](=O)[O-])c2)cc1 [Tolcapone]	0.991	1.18	1.08	0.848	0.591	1.5
Cc1cn([C@@H]2C[C@@H](O)[C@H](CO)O2)c(=O)[nH]c1=O [Telbivudine]	1.15	0.884	0.651	1.53	0.469	1.12
COc1ccc(Cn2ccc3ccc(C(=O)NO)cc32)cc1	1.83	1.18	1.25	2.16	1.5	0.415
CCOC(=O)C1=C(COCCN)NC(C)=C(C(=O)OC)[C@@H]1c1ccccc1Cl [Levamlodipine]	0.971	0.702	0.684	1.12	0.978	0.931
COc1ccc2c(c1)c(CC(=O)O)c(C)n2C(=O)c1ccc(Cl)cc1 [Indomethacin]	1.44	0.49	1.66	0.86	1.8	1.2
CCCCCCCCCCC[C@@H](C[C@@H]1OC(=O)[C@H]1CCCCCC)OC(=O)[C@H](CC(C)C)NC=O [Orlistat]	1.47	1.11	0.901	1.42	1.12	0.935
O=C(O)Cc1cc(I)c(Oc2ccc(O)c(I)c2)c(I)c1 [Tiratricol]	0.855	0.554	0.644	0.597	0.536	0.847
CC1(C)O[C@H]2CC(=O)OC[C@]23[C@H]2CC[C@@]4(C)[C@H](c5ccoc5)OC(=O)[C@H]5O[C@]54[C@]2(C)C(=O)C[C@@H]13 [Limonin]	0.804	0.714	0.885	0.843	1.05	1.05
O=C(O)COCCN1CCN([C@H](c2ccccc2)c2ccc(Cl)cc2)CC1 [Levocetirizine Dihydrochloride]	0.875	1.39	0.783	1.09	0.867	1.4
N[C@@H](CCC(=O)O)C(=O)O [(S)-Glutamic acid]	1.39	0.982	1.47	0.799	0.834	1.57
Cc1cc(-c2ncc(CC(=O)Nc3ccc(-c4cnccn4)cn3)cc2C)ccn1	1.05	1.24	0.884	0.878	0.741	0.931
CC(c1cc2ccccc2s1)N(O)C(N)=O (centres undefined) [Zileuton]	1.8	0.949	0.621	1.2	1.12	1.11
COCCOC(=O)C1=C(C)NC(C)=C(C(=O)OC(C)C)C1c1cccc([N+](=O)[O-])c1 (centres undefined) [Nimodipine]	1.59	1.37	1.08	1.08	1.96	1.09
Clc1ccc(Nc2nnc(Cc3ccncc3)c3ccccc23)cc1 [Vatalanib (PTK787) 2HCl]	1.01	1.05	1.47	1.53	1.42	1.29
COc1c(C)c(C(=O)c2ccc(N)c(C(=O)O)c2)n2ccccc12	0.838	1.03	0.919	1.47	0.969	1.32
CC(=O)Oc1ccc(C(c2ccc(OC(C)=O)cc2)c2ccccn2)cc1 [Bisacodyl]	1.2	1.2	0.531	3.08	0.712	1.41
CN(C)c1cc(NC(=O)CNC(C)(C)C)c(O)c2c1C[C@H]1C[C@H]3[C@H](N(C)C)C(O)=C(C(N)=O)C(=O)[C@@]3(O)C(O)=C1C2=O [Tigecycline]	1.81	0.996	1.03	1.6	1.09	1.18
Cc1ncc(CO)c(CO)c1O [Pyridoxine HCl]	0.686	0.861	0.642	0.7	0.426	1.11
C=CC(=O)Nc1cccc(Oc2nc(Nc3ccc(N4CCN(C)CC4)c(F)c3)nc3[nH]ccc23)c1 [Avitinib (AC0010)]	4.87	4.16	3.49	3.92	3.45	3.76
CCN(CC)CCOC(=O)C1(C2CCCCC2)CCCCC1 [Dicyclomine HCl]	1.23	1.1	1.39	1.16	1.04	1.43
Cc1nn(-c2ccccc2)c(C)c1C=NN1CCN(Cc2ccccc2)CC1	1.24	1.25	0.724	0.733	1.16	1.34
CCOc1ccc2nc3cc(N)ccc3c(N)c2c1 [Ethacridine lactate monohydrate]	2.72	2.06	3.08	3.62	3.62	1.62
Cc1c(C(=O)Nc2ccc(N3C[C@@H](C)O[C@@H](C)C3)nc2)cccc1-c1ccc(OC(F)(F)F)cc1 [LDE225 (NVP-LDE225.Erismodegib)]	0.757	1.2	0.747	0.782	1.4	1.38
